Bioassay records from PubChem.
A selection: hits, their analogues and other compounds. The true share with any hit is near 0.82%.
eLon inh: E. coli protease La inhibition. P0A9M0. purified E. coli Lon protease, fluorescence polarization. inhibition, % at 7.94 µM. 360,000 compounds, 0.42% hits. AID 602123; in the data active = inhibition above about 13%, passing the limit was not always enough;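 also: 0% = enzyme with probe and DMSO and 100% = no enzyme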
Target sequence (P0A9M0 whole entry, looked up): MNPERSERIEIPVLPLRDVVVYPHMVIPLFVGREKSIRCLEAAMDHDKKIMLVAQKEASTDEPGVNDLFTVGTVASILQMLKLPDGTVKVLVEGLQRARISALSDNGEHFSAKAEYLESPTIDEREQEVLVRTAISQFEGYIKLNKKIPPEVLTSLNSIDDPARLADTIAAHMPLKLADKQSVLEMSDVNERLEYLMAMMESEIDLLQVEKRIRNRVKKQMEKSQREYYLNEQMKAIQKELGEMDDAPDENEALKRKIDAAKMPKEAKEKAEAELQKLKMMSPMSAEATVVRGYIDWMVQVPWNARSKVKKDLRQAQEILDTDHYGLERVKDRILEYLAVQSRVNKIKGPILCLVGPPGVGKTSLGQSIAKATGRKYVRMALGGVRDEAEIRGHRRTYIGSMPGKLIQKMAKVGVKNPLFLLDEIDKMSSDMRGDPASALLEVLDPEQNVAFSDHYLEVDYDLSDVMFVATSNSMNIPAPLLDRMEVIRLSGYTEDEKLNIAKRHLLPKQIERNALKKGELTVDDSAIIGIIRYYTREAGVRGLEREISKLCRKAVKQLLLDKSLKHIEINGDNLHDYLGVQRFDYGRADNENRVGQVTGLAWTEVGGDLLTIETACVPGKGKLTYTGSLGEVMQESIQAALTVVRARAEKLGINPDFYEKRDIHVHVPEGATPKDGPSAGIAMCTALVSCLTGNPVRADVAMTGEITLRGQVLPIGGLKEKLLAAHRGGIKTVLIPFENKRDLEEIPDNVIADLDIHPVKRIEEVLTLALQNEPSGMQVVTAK
cardiac RTF act: cardiac RTF calcium sensitization; P19429+P45379; IANBD-labeled TnC RTF fluorescence at EC20 calcium; 0% EC20 calcium, 100% full calcium; activation, % at 7.2 µM; 340,000 compounds, 0.24% hits; AID 493008;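 active = activation above the mean over all tested compounds plus 3 SD, cut at about 30% in these data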;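 also: rise in fluorescence read as greater calcium sensitivity of cardiac thin filaments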
Cardiac RTF inh: cardiac RTF calcium desensitization | P19429+P45379 | IANBD-labeled cardiac RTF, Ca2+ fluorescence | inhibition, % at 7.15 µM | 340,000 compounds, 0.12% hits | AID 493244;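 active = inhibition above the mean inhibition of all tested compounds plus 3 SD, cut at about 17% in these data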;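 also: assay run at fixed EC70 calcium of 1.6 mM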
Keap1-Nrf2 PPI: Keap1-Nrf2 (human) interaction inhibition | Keap1 Kelch-Nrf2 peptide fluorescence polarization, 1536-well | 340,000 compounds, 0.15% hits | AID 504523 | Q14145 | inhibition, % at 9.4 µM; in the data active = inhibition above about 12%;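 also: human Keap1 Kelch domain with fluorescein labeled Nrf2 9mer peptide probe; 0% = neutral control wells and 100% = peptide positive control; higher means more block of Keap1 binding to Nrf2 peptide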
LANA DNA inh: inhibitors of KSHV LANA C-terminal domain DNA binding. MBP-C-LANA/FAM-LBS DNA binding, fluorescence polarization. inhibition, % at 9 µM. 340,000 compounds, 0.078% hits;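 active = highest replicate inhibition at or above 60% at 9 µM, even if other replicates fall short; inactive = all replicates below 60% inhibition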;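 also: 0% = neutral control wells and 100% = 4 µM acridine orange control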
eLon confirm: E. coli Lon inhibition confirmation; shares compounds with eLon inh; purified E. coli Lon, fluorescence polarization; inhibition, % at 7.94 µM; 1,400 compounds, 31% hits; in the data active = inhibition above about 16%;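 also: 0% = enzyme with probe and DMSO and 100% = no enzyme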
* hit, by the source's call; . = no result given; + = active, no number.

SMILES	eLon inh	cardiac RTF act	Cardiac RTF inh	Keap1-Nrf2 PPI	LANA DNA inh	eLon confirm
CNc1ncnc2c1ncn2[C@H]1CN(Cc2ccc(OC)cc2)C[C@@H](CO)O1	-5.5	.	.	.	.	.
CN(C)CCNc1oc(COc2ccc(Cl)cc2)nc1C#N	-1.4	-8.8	0.8	-0.7	-0.7	.
CN(C)c1ccc(C(=O)/C=C/c2ccc(Br)cc2)cc1	0.7	2.1	-3.1	-1.7	1.2	.
CSc1ccc(/C=c2\s/c(=C\C(=O)C(C)(C)C)n(CC(=O)NCCC3=CCCCC3)c2=O)cc1	-8.4	8.4	4.3	6.8	17.3	.
CCN(CC(=O)Nc1ccc(C#N)cc1)CC(=O)Nc1ccc2c(c1)OCCO2	-5.8	.	.	.	.	.
NC(=O)CN1CCN(CCN2C(=O)c3cccc4cccc(c34)C2=O)CC1	8.5	-2.7	0.2	0.3	-3.4	.
COc1cc(C(=O)N/N=C/c2sc(N3CCOCC3)nc2-c2ccccc2)cc(OC)c1OC	17.0*	4.8	-12.9	-1.2	3.3	6.6
COc1ccc(CCNC(=O)c2ccc(OC)c(OC)c2)cc1OC	-7.9	-3.6	-5.9	-1.3	-1.5	.
Cc1ccc(S(=O)(=O)NC(=O)C2(C)CCN2C(=O)c2ccccc2CCc2ccccc2)nc1 (stereo not given)	4.9	.	.	.	.	.
COc1cc2c(cc1OC)-c1cc3ccc4c(c3c[n+]1CC2)OCO4	156.3*	53.6*	-77.0	4.5	43.1	106.3*
F[B-](F)(F)c1cc2ccccc2s1	31.4*	1.0	-1.6	-4.7	0.1	43.9*
COc1cc(NC(C)CCCNC(C)C)c2ncccc2c1OC (stereo not given)	30.0*	4.4	1.2	-3.1	6.2	14.1
CC(Nc1cccc2ccccc12)C(=O)N/N=C/c1ccccn1 (stereo not given)	24.0*	10.3	-20.0	4.7	25.4	7.3
CC(C)c1ccc(C(=O)N2CCCC(c3cc(C(=O)Nc4ccc5c(c4)OCO5)no3)C2)cc1 (stereo not given)	0.9	.	.	.	.	.
Cc1ccc(NC(=O)COC(=O)c2ccc3c(c2)OCCO3)cc1	-6.2	1.6	-4.4	-5.1	-0.2	.
Cc1cccnc1C(NC(=O)C1CCN(CCCc2ccccc2)CC1)c1ccc(F)cc1 (stereo not given)	-0.5	.	.	.	.	.
CCN(CC)C(=O)CSc1nnc2nnc3cc(Cl)ccc3n12	54.5*	4.4	-14.2	5.8	6.0	41.5*
CCC(CC)C(=O)N(C)c1c(C)nc2c(OCC3CCCCC3)cccn12	0.7	.	.	.	.	.
Cc1ccc(NC(=O)CSc2nnc(-c3ccncc3)n2C)cc1C	32.8*	-0.8	-4.4	3.0	1.0	-5.6
COc1ccc(C(=O)Nc2ccc(S(=O)(=O)Nc3ncccn3)cc2)cc1OC	21.3*	5.8	-3.7	-5.2	-0.5	8.6
CCCCn1nnnc1C(c1ccccc1)N1CCN(C/C=C/c2ccccc2)CC1 (stereo not given)	-11.8	.	.	.	.	.
CCOC(=O)C1CCN(CC(=O)Nc2cc(S(=O)(=O)N3CCCCC3)ccc2Cl)CC1	23.1*	-5.1	6.8	-1.1	-1.1	3.3
O=C1NC[C@H](CCCCN2C[C@H](Cc3ccc(O)cc3)N(Cc3ccccc3)C(=O)C2=O)N(CCc2ccc(O)cc2)C1=O	3.9	.	.	.	.	.
CCN=C1S/C(=C\c2ccc(N3CCOCC3)cc2C)C(=O)N1CC	-13.4	1.6	8.1	-0.1	0.2	.
CCCCOc1cccc(C(=O)NC(=S)Nc2cccnc2)c1	19.1*	2.4	-2.9	-1.6	-0.4	-45.9
SMILES	eLon inh	cardiac RTF act	Cardiac RTF inh	Keap1-Nrf2 PPI	LANA DNA inh	eLon confirm
CC(=O)Nc1cc(Cl)ccc1OS(=O)(=O)c1ccc(C)cc1	44.8*	-7.3	-3.6	-2.6	-0.2	-1.4
Cc1ccc(-c2cc(C(=O)Nc3c(C)n(C)n(-c4ccccc4)c3=O)[nH]n2)c(O)c1	15.3*	2.3	-8.4	-7.8	0.3	0.3
COCCNC(=O)C1CCCN(C(=O)COc2ccc(C(C)(C)C)cc2)CC1 (stereo not given)	-5.4	.	.	.	.	.
O=C(NNC(=O)c1ccccc1-n1cccc1)c1cncc(Br)c1	37.9*	3.3	-8.2	1.3	0.5	-55.1
O=C(Nc1ccn(CCCNCc2cccc3ccccc23)c(=O)n1)OCc1ccccc1	12.7*	.	.	.	.	-8.3
CCCCCN1C=CC=C/C1=C\C=C(C#N)C#N	-48.4	.	.	.	.	.
